Measurements taken from PubChem BioAssay.

biological target: Tumor necrosis factor receptor superfamily member 10B (Homo sapiens) (UniProt O14763); assay: compound enhancement of TRAIL-induced cell killing – NB7 cells plus caspase-8, luminescence, panel, dose response (AID 652002); settings: NB7 neuroblastoma +caspase-8, TRAIL sensitization, luminescence viability, NB7+Caspase-8, with TRAIL, run 2; at 12.5 µM (top of the series)
Sequence (O14763 whole entry, looked up): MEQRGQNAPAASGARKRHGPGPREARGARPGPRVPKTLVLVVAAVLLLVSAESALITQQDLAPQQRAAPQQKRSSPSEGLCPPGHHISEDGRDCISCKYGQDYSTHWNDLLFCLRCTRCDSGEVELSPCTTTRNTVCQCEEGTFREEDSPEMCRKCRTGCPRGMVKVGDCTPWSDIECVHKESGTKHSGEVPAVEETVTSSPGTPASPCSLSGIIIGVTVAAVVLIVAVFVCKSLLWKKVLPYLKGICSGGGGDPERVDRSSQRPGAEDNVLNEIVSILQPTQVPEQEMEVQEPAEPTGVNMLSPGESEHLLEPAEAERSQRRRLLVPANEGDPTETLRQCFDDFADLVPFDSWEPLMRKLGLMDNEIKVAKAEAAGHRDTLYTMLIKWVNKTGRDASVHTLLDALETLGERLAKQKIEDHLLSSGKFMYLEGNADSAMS

Row | Compound | activity, % sensitization [%]
1 | COC(=O)c1ccc(/C=C/c2nc3ccccc3c(=O)[nH]2)cc1 | -22.1
2 | CCOc1ccc(-c2cc(C(=O)N3CCC(C)CC3)c3ccccc3n2)cc1 | 31.6
3 | CCOc1ccc(NC(=O)Nc2cccs2)cc1 | 52.3
4 | CCCCCCCn1c2c(c(=N)c3ccccc31)CCC2 | 38.9
5 | CN(C(=O)COC(=O)c1cnc(Cl)c(Cl)c1)C1CCCCC1 | 14.2
6 | COC(=O)c1ccc(/C=C(\C#N)c2ccccn2)cc1 | -19.4
7 | Cc1cc2nc(-c3ccc(SCC(=O)Nc4nccs4)nc3)[nH]c2cc1C | 48.9
8 | C(=C\c1ccco1)/c1nc2ccccc2[nH]1 | 5.08
9 | Cc1nc2cc(NC(=O)Nc3cccc([N+](=O)[O-])c3)ccc2n1C | 49.5
10 | O=C(ONC1=NCCCCC1)c1ccc(Cl)cc1 | 23.5
11 | O=C(NC(=O)c1ccccc1)Nc1ccccc1 | 6.32
12 | O=C(N/N=C/c1cccc(OC(=O)c2ccco2)c1)c1ccc(F)cc1 | 46.3
13 | CN(C)CCCN(C(=O)c1ccc(S(=O)(=O)N2CCCc3ccccc32)cc1)c1nc2ccc(F)cc2s1 | 18.8
14 | O=c1[nH]c(=S)[nH]c2c1C(c1ccc(Cl)c(Cl)c1)OC(CCc1ccccc1)C2 (stereo not given) | -15.8
15 | O=C(NNC(=O)c1cc(OCC(F)(F)F)ccc1OCC(F)(F)F)c1ccc(Cl)c(Cl)c1 | 2.58
16 | Nc1ccccc1C(=O)NN=Cc1cccc([N+](=O)[O-])c1 | 53.8
17 | Cc1ccn2cc(C(=O)Nc3ccc4c(c3)OCCO4)nc2c1 | 40.7
18 | Cn1nnc(NC(=O)c2ccc(C(C)(C)C)cc2)n1 | 61.4
19 | CCCCC1CCC(C(=O)N(CCC(C)C)c2c(N)n(CCCC)c(=O)[nH]c2=O)CC1 (stereo not given) | -10.1
20 | COc1ccc(OCC(=O)N/N=C/C=C/c2ccccc2)cc1 | 46.1

Row | Compound | activity, % sensitization [%]
21 | CCOC(=O)C(=C1Nc2ccccc2N1)n1c(-c2cccnc2)nc2ccccc21 | 36.8
22 | O=C(Oc1c(CN2CCOCC2)cc(Cl)c2cccnc12)c1cccs1 | 44.5
23 | COc1ccc(-c2cc(C(=O)N/N=C/c3cccnc3)c3ccccc3n2)cc1 | 33.2
24 | COc1ccc(-c2nc(-c3ccc(NC(=O)c4ccncc4)cc3)no2)cc1OC | -17.5
25 | CC1(C)N=C(N)N=C(N)N1c1ccc(CCCCc2ccccc2)cc1 | 52.2
26 | C=Cc1ccc(Cn2c(C)c(C(=O)NCc3cccc(C(F)(F)F)c3)sc2=O)cc1 | -12.9
27 | Cc1nc2cc(NC(=O)c3ccco3)ccc2n1C | 32.8
28 | CCOc1ccc2nc(NC(=O)c3cccc(-c4cc5ccccc5oc4=O)c3)sc2c1 | -15.7
29 | CCSc1ccc(-c2ccc(C)cc2)nn1 | 52.9
30 | COc1ccc(NS(=O)(=O)c2cccc(C(=O)N/N=C/c3c(F)c(F)c(F)c(F)c3F)c2)cc1 | 35.1
31 | CC(C)C(=O)Nc1ccc(NC(=O)c2ccccn2)cn1 | 36.7
32 | Cc1ccc(-n2nnc(-c3cccnc3Cl)n2)cc1 | -11.1
33 | O=C(Nc1ccc(C(=O)O)cc1)/C(=C\C=C\c1ccccc1)NC(=O)c1ccccc1Cl | 38.4
34 | O=C(Nc1ccc2ccccc2c1)c1ccc(Cl)cc1 | 31.4
35 | CCN(CC)c1ccc(NC(=O)Nc2ccccc2)cc1 | 44.7
36 | Cc1nn(-c2ccccc2)c2nc(N)c(C#N)c(-c3ccc(F)cc3)c12 | 4.3
37 | Cc1nc(Cl)c2oc3ccccc3c2n1 | -0.917
38 | O=C1Cc2c(-c3ccccc3)cc(-c3cccc(Cl)c3)nc2-c2ccccc2N1 | -0.0597
39 | O=C(NC1=NCCS1)c1cc2ccccc2o1 | 47
40 | Cc1cccc(CC(=O)Nc2cc(C)c3c(=O)oc4ccccc4c3n2)c1 | -4.35

test system: not listed separately; assay: as above; settings: NB7 neuroblastoma +caspase-8, no TRAIL, compound-alone cytotoxicity counter-screen, luminescence viability, NB7+Caspase-8, run 1; at 12.5 µM (top of the series) unless noted

Row | Compound | activity, % sensitization [%]
41 | COC(=O)c1ccc(/C=C/c2nc3ccccc3c(=O)[nH]2)cc1 | 2.64
42 | CCOc1ccc(-c2cc(C(=O)N3CCC(C)CC3)c3ccccc3n2)cc1 | -3.22
43 | CCOc1ccc(NC(=O)Nc2cccs2)cc1 | 40.7
44 | CCCCCCCn1c2c(c(=N)c3ccccc31)CCC2 | 0.756
45 | CN(C(=O)COC(=O)c1cnc(Cl)c(Cl)c1)C1CCCCC1 | -5.35
46 | COC(=O)c1ccc(/C=C(\C#N)c2ccccn2)cc1 | -8.36
47 | Cc1cc2nc(-c3ccc(SCC(=O)Nc4nccs4)nc3)[nH]c2cc1C | -17.8
48 | C(=C\c1ccco1)/c1nc2ccccc2[nH]1 | -6.68
49 | Cc1nc2cc(NC(=O)Nc3cccc([N+](=O)[O-])c3)ccc2n1C | 0.985
50 | O=C(ONC1=NCCCCC1)c1ccc(Cl)cc1 | 7.61
51 | O=C(NC(=O)c1ccccc1)Nc1ccccc1 | 7.63
52 | O=C(N/N=C/c1cccc(OC(=O)c2ccco2)c1)c1ccc(F)cc1 | 49.2
53 | CN(C)CCCN(C(=O)c1ccc(S(=O)(=O)N2CCCc3ccccc32)cc1)c1nc2ccc(F)cc2s1 | -8.84
54 | O=c1[nH]c(=S)[nH]c2c1C(c1ccc(Cl)c(Cl)c1)OC(CCc1ccccc1)C2 (stereo not given) | -5.58
55 | O=C(NNC(=O)c1cc(OCC(F)(F)F)ccc1OCC(F)(F)F)c1ccc(Cl)c(Cl)c1 | -2.88
56 | Nc1ccccc1C(=O)NN=Cc1cccc([N+](=O)[O-])c1 | -5.65
57 | Cc1ccn2cc(C(=O)Nc3ccc4c(c3)OCCO4)nc2c1 | 47.9
58 | Cn1nnc(NC(=O)c2ccc(C(C)(C)C)cc2)n1 | -4.98
59 | CCCCC1CCC(C(=O)N(CCC(C)C)c2c(N)n(CCCC)c(=O)[nH]c2=O)CC1 (stereo not given) | -5.24
60 | COc1ccc(OCC(=O)N/N=C/C=C/c2ccccc2)cc1 | 31.1

Row | Compound | activity, % sensitization [%]
61 | CCOC(=O)C(=C1Nc2ccccc2N1)n1c(-c2cccnc2)nc2ccccc21 | -4.97
62 | O=C(Oc1c(CN2CCOCC2)cc(Cl)c2cccnc12)c1cccs1 | 8.65
63 | COc1ccc(-c2cc(C(=O)N/N=C/c3cccnc3)c3ccccc3n2)cc1 | 21.2
64 | COc1ccc(-c2nc(-c3ccc(NC(=O)c4ccncc4)cc3)no2)cc1OC | 2.44
65 | CC1(C)N=C(N)N=C(N)N1c1ccc(CCCCc2ccccc2)cc1 | 1.29
66 | C=Cc1ccc(Cn2c(C)c(C(=O)NCc3cccc(C(F)(F)F)c3)sc2=O)cc1 | 5.05
67 | Cc1nc2cc(NC(=O)c3ccco3)ccc2n1C | -8.74
68 | CCOc1ccc2nc(NC(=O)c3cccc(-c4cc5ccccc5oc4=O)c3)sc2c1 | -20.2
69 | CCSc1ccc(-c2ccc(C)cc2)nn1 | 5.62
70 | COc1ccc(NS(=O)(=O)c2cccc(C(=O)N/N=C/c3c(F)c(F)c(F)c(F)c3F)c2)cc1 | -2.02
71 | CC(C)C(=O)Nc1ccc(NC(=O)c2ccccn2)cn1 | 8.97
72 | Cc1ccc(-n2nnc(-c3cccnc3Cl)n2)cc1 | 12
73 | O=C(Nc1ccc(C(=O)O)cc1)/C(=C\C=C\c1ccccc1)NC(=O)c1ccccc1Cl | 36.3
74 | O=C(Nc1ccc2ccccc2c1)c1ccc(Cl)cc1 | 13
75 | CCN(CC)c1ccc(NC(=O)Nc2ccccc2)cc1 | 12
76 | Cc1nn(-c2ccccc2)c2nc(N)c(C#N)c(-c3ccc(F)cc3)c12 | 6.23
77 | Cc1nc(Cl)c2oc3ccccc3c2n1 | -7.33
78 | O=C1Cc2c(-c3ccccc3)cc(-c3cccc(Cl)c3)nc2-c2ccccc2N1 | -14.1
79 | O=C(NC1=NCCS1)c1cc2ccccc2o1 | 8.75
80 | Cc1cccc(CC(=O)Nc2cc(C)c3c(=O)oc4ccccc4c3n2)c1 | -6.37
